Among all 5,500 compounds or so, about 2,000 (36%) were called active. About 18% were inconclusive and are not listed. No stated cut-off is given here; in the data, active means normalized growth mostly below about 0.91 (no sharp cut-off); inconclusive means no clear call, values can overlap the other calls; inactive means mostly above about 0.92. The list shows a part of the results.
Test: chemical genetic growth profiling, strain panel (AID 1159580);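 further: tested at 20 µM; growth read once vehicle control cultures reached saturation at 30 °C; 1 = growth at the plate median or of vehicle wells; lower values mean less growth of the strain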
Settings: S. cerevisiae deletion strains, growth OD

Measured: normalized growth

CC(=O)O[C@H]1CCC2(C)C3=C(CCC2C1(C)C)[C@]1(C)CCC(C(C)CCC=C(C)C)[C@@]1(C)CC3 (stereo not given in full)
inactive: locus YAL021C, strain ccr4, hits give low values 1.05 | locus YAL026C, strain drs2, hits give low values 0.971 | locus YAL030W, strain snc1, hits give low values 0.996 | locus YBL061C, strain skt5, hits give low values 0.99 | locus YBR009C, strain hhf1, hits give low values 0.998 | locus YBR023C, strain chs3, hits give low values 0.984 | locus YBR171W, strain sec66, hits give low values 0.994 | locus YBR231C, strain swc5, hits give low values 0.961 | locus YBR279W, strain paf1, hits give low values 0.996 | locus YCL011C, strain gbp2, hits give low values 1.01 | locus YCL016C, strain dcc1, hits give low values 1.01 | locus YCL061C, strain MRC1, hits give low values 0.995 | locus YCL069W, strain vba3, hits give low values 0.999 | locus YCR088W, strain abp1, hits give low values 1 | locus YDL005C, strain med2, hits give low values 0.983 | locus YDL040C, strain nat1, hits give low values 0.991 | locus YDR001C, strain nth1, hits give low values 1.01 | locus YDR069C, strain doa4, hits give low values 0.966 | locus YDR137W, strain rgp1, hits give low values 0.957 | locus YDR159W, strain sac3, hits give low values 0.965 | locus YDR195W, strain ref2 0.958 | locus YDR297W, strain sur2, hits give low values 0.993 | locus YDR334W, strain swr1, hits give low values 1 | locus YDR335W, strain msn5, hits give low values 1.01 | locus YDR392W, strain spt3, hits give low values 0.979 | locus YEL003W, strain gim4, hits give low values 0.969 | locus YEL037C, strain rad23, hits give low values 0.999 | locus YEL061C, strain CIN8 (second series), hits give low values 1.01 | locus YER015W, strain faa2, hits give low values 0.996 | locus YER016W, strain bim1, hits give low values 0.995 | locus YER111C, strain swi4, hits give low values 0.986 | locus YER155C, strain BEM2 (second series), hits give low values 1.02 | locus YFR010W, strain ubp6, hits give low values 0.97 | locus YGL167C, strain pmr1, hits give low values 0.99 | locus YGL173C, strain kem1, hits give low values 0.971 | locus YGL227W, strain vid30, hits give low values 0.996 | locus YGL240W, strain doc1, hits give low values 0.988 | locus YGL253W, strain hxk2, hits give low values 0.933 | locus YHR013C, strain ard1, hits give low values 1.02 | locus YHR027C, strain rpn1, hits give low values 0.993 | locus YHR030C, strain SLT2, hits give low values 0.968 | locus YHR079C, strain IRE1, hits give low values 0.994 | locus YHR142W, strain chs7, hits give low values 0.994 | locus YJL092W, strain hpr5, hits give low values 0.996 | locus YJL095W, strain BCK1 (second series), hits give low values 0.999 | locus YJL095W, strain BCK1, hits give low values 0.956 | locus YJL115W, strain asf1, hits give low values 0.987 | locus YJL129C, strain trk1, hits give low values 0.977 | locus YJL154C, strain vps35, hits give low values 0.999 | locus YJL164C, strain tpk1, hits give low values 1.03 | locus YJL166W, strain qcr8, hits give low values 0.98 | locus YJL187C, strain SWE1, hits give low values 0.997 | locus YJR066W, strain TOR1, hits give low values 0.937 | locus YKL160W, strain elf1, hits give low values 1.03 | locus YKR026C, strain gcn3, hits give low values 0.992 | locus YKR091W, strain srl3, hits give low values 1 | locus YLL001W, strain dnm1, hits give low values 0.958 | locus YLL026W, hits give low values 1 | locus YLL041C, strain sdh2, hits give low values 1 | locus YLR027C, strain aat2, hits give low values 1 | locus YLR113W, strain HOG1, hits give low values 0.957 | locus YLR221C, strain rsa3, hits give low values 0.98 | locus YLR258W, strain gsy2, hits give low values 0.999 | locus YLR262C, strain YPT6 (second series), hits give low values 0.951 | locus YLR320W, strain mms22, hits give low values 0.995 | locus YLR342W, strain FKS1, hits give low values 1 | locus YLR357W, strain rsc2, hits give low values 0.996 | locus YLR370C, strain arc18, hits give low values 0.988 | locus YLR384C, strain iki3, hits give low values 0.968 | locus YML120C, strain ndi1, hits give low values 1.01 | locus YMR058W, strain fet3, hits give low values 0.975 | locus YMR125W, strain sto1, hits give low values 1.02 | locus YMR129W, hits give low values 1 | locus YMR205C, strain PFK2, hits give low values 1.03 | locus YMR231W, strain pep5, hits give low values 0.983 | locus YNL071W, strain lat1, hits give low values 1.04 | locus YNL183C, strain NPR1, hits give low values 0.896 | locus YNL209W, strain ssb2, hits give low values 1.01 | locus YNL248C, strain rpa49, hits give low values 0.97 | locus YNL322C, strain KRE1 (second series), hits give low values 0.978 | locus YNR049C, strain mso1, hits give low values 0.988 | locus YOR001W, strain rrp6, hits give low values 0.923 | locus YOR070C, strain gyp1, hits give low values 1 | locus YOR080W, strain dia2, hits give low values 0.969 | locus YOR083W, strain WHI5, hits give low values 1.02 | locus YOR106W, strain vam3, hits give low values 1.02 | locus YOR231W, strain MKK1, hits give low values 0.969 | locus YOR265W, strain rbl2, hits give low values 1.01 | locus YOR270C, strain vph1, hits give low values 0.814 | locus YOR290C, strain snf2, hits give low values 1.02 | locus YPL051W, strain arl3, hits give low values 0.989 | locus YPL078C, strain atp4, hits give low values 1.04 | locus YPL106C, strain sse1, hits give low values 1.09 | locus YPL240C, strain hsp82, hits give low values 0.994 | locus YPL256C, strain CLN2, hits give low values 0.979

From PubChem BioAssay AID1159580 (chemical genetic matrix, 2015)
